PubChem BioAssay AID1159580 (chemical genetic matrix, 2015)
About 2,000 (36%) of roughly 5,500 compounds were called active. Roughly 18% stayed inconclusive and do not appear here. No stated cut-off is given here; in the data, active means normalized growth mostly below about 0.91 (no sharp cut-off); inconclusive means no clear call, values can overlap the other calls; inactive means mostly above about 0.92. The list shows a part of the results.

Assay: chemical genetic growth profiling, strain panel (AID 1159580);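 further: tested at 20 µM; growth read once vehicle control cultures reached saturation at 30 °C; 1 = growth at the plate median or of vehicle wells; lower values mean less growth of the strain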
Settings: growth OD

Measured: normalized growth

O=c1cc(-c2ccccc2)oc2cc(O)c(O)c(O)c12
inactive: S. cerevisiae deletion strains, locus YKL009W, strain mrt4, hits give low values 0.97 | S. cerevisiae deletion strains, locus YOL012C, strain htz1 0.269
active: S. cerevisiae deletion strains, locus YKL068W, hits give low values 0.855 | S. cerevisiae deletion strains, locus YKL085W, strain MDH1 (second series), hits give low values 0.84 | S. cerevisiae deletion strains, locus YKL085W, strain MDH1, hits give low values 0.84 | S. cerevisiae deletion strains, locus YKL160W, strain elf1, hits give low values 0.701 | S. cerevisiae deletion strains, locus YKL190W, strain CNB1, hits give low values 0.429 | S. cerevisiae deletion strains, locus YKR001C, strain vps1, hits give low values 0.376 | S. cerevisiae deletion strains, locus YKR026C, strain gcn3, hits give low values 0.572 | S. cerevisiae deletion strains, locus YKR091W, strain srl3, hits give low values 0.763 | S. cerevisiae deletion strains, locus YLL001W, strain dnm1, hits give low values 0.482 | S. cerevisiae deletion strains, locus YLL026W, hits give low values 0.57 | S. cerevisiae deletion strains, locus YLL041C, strain sdh2, hits give low values 0.649 | S. cerevisiae deletion strains, locus YLR027C, strain aat2, hits give low values 0.575 | S. cerevisiae deletion strains, locus YLR039C, strain RIC1, hits give low values 0.154 | S. cerevisiae deletion strains, locus YLR058C, strain SHM2, hits give low values 0.0829 | S. cerevisiae deletion strains, locus YLR102C, strain apc9, hits give low values 0.857 | S. cerevisiae deletion strains, locus YLR113W, strain HOG1, hits give low values 0.575 | S. cerevisiae deletion strains, locus YLR221C, strain rsa3, hits give low values 0.521 | S. cerevisiae deletion strains, locus YLR258W, strain gsy2, hits give low values 0.576 | S. cerevisiae deletion strains, locus YLR262C, strain YPT6 (second series), hits give low values 0.303 | S. cerevisiae deletion strains, locus YLR262C, strain YPT6, hits give low values 0.375 | S. cerevisiae deletion strains, locus YLR268W, strain sec22, hits give low values 0.176 | S. cerevisiae deletion strains, locus YLR320W, strain mms22, hits give low values 0.418 | S. cerevisiae deletion strains, locus YLR330W, strain CHS5, hits give low values 0.543 | S. cerevisiae deletion strains, locus YLR342W, strain FKS1 (second series), hits give low values 0.345 | S. cerevisiae deletion strains, locus YLR342W, strain FKS1, hits give low values 0.364 | S. cerevisiae deletion strains, locus YLR357W, strain rsc2, hits give low values 0.474 | S. cerevisiae deletion strains, locus YLR370C, strain arc18, hits give low values 0.427 | S. cerevisiae deletion strains, locus YLR371W, strain rom2, hits give low values 0.588 | S. cerevisiae deletion strains, locus YLR384C, strain iki3, hits give low values 0.327 | S. cerevisiae deletion strains, locus YLR418C, strain cdc73, hits give low values 0.303 | S. cerevisiae deletion strains, locus YML016C, strain PPZ1, hits give low values 0.399 | S. cerevisiae deletion strains, locus YML032C, strain rad52, hits give low values 0.165 | S. cerevisiae deletion strains, locus YML120C, strain ndi1, hits give low values 0.14 | S. cerevisiae deletion strains, locus YML124C, strain tub3, hits give low values 0.424 | S. cerevisiae deletion strains, locus YMR058W, strain fet3, hits give low values 0.223 | S. cerevisiae deletion strains, locus YMR078C, strain ctf18, hits give low values 0.547 | S. cerevisiae deletion strains, locus YMR125W, strain sto1, hits give low values 0.802 | S. cerevisiae deletion strains, locus YMR129W, hits give low values 0.568 | S. cerevisiae deletion strains, locus YMR205C, strain PFK2, hits give low values 0.294 | S. cerevisiae deletion strains, locus YMR223W, strain ubp8, hits give low values 0.464 | S. cerevisiae deletion strains, locus YMR231W, strain pep5, hits give low values 0.398 | S. cerevisiae deletion strains, locus YMR263W, strain SAP30, hits give low values 0.207 | S. cerevisiae deletion strains, locus YMR307W, strain GAS1, hits give low values 0.456 | S. cerevisiae deletion strains, locus YNL067W, strain RPL9B, hits give low values 0.401 | S. cerevisiae deletion strains, locus YNL071W, strain lat1, hits give low values 0.675 | S. cerevisiae deletion strains, locus YNL128W, strain TEP1, hits give low values 0.387 | S. cerevisiae deletion strains, locus YNL153C, strain GIM3, hits give low values 0.215 | S. cerevisiae deletion strains, locus YNL183C, strain NPR1, hits give low values 0.634 | S. cerevisiae deletion strains, locus YNL209W, strain ssb2, hits give low values 0.185 | S. cerevisiae deletion strains, locus YNL233W, strain BNI4, hits give low values 0.502 | S. cerevisiae deletion strains, locus YNL248C, strain rpa49, hits give low values 0.633 | S. cerevisiae deletion strains, locus YNL250W, strain rad50, hits give low values 0.76 | S. cerevisiae deletion strains, locus YNL271C, strain bni1, hits give low values 0.774 | S. cerevisiae deletion strains, locus YNL298W, strain CLA4, hits give low values 0.756 | S. cerevisiae deletion strains, locus YNL307C, strain MCK1, hits give low values 0.517 | S. cerevisiae deletion strains, locus YNL322C, strain KRE1 (second series), hits give low values 0.187 | S. cerevisiae deletion strains, locus YNL322C, strain KRE1, hits give low values 0.241 | S. cerevisiae deletion strains, locus YNR049C, strain mso1, hits give low values 0.714 | S. cerevisiae deletion strains, locus YNR052C, strain pop2, hits give low values 0.122 | S. cerevisiae deletion strains, locus YOL006C, strain TOP1, hits give low values 0.136 | S. cerevisiae deletion strains, locus YOL147C, strain pex11, hits give low values 0.187 | S. cerevisiae deletion strains, locus YOR001W, strain rrp6, hits give low values 0.325 | S. cerevisiae deletion strains, locus YOR061W, strain CKA2, hits give low values 0.545 | S. cerevisiae deletion strains, locus YOR069W, strain VPS5, hits give low values 0.617 | S. cerevisiae deletion strains, locus YOR070C, strain gyp1, hits give low values 0.782 | S. cerevisiae deletion strains, locus YOR080W, strain dia2, hits give low values 0.105 | S. cerevisiae deletion strains, locus YOR083W, strain WHI5, hits give low values 0.618 | S. cerevisiae deletion strains, locus YOR106W, strain vam3, hits give low values 0.221 | S. cerevisiae deletion strains, locus YOR136W, strain idh2, hits give low values 0.557 | S. cerevisiae deletion strains, locus YOR144C, strain elg1, hits give low values 0.202 | S. cerevisiae deletion strains, locus YOR184W, strain ser1, hits give low values 0.314 | S. cerevisiae deletion strains, locus YOR231W, strain MKK1, hits give low values 0.68 | S. cerevisiae deletion strains, locus YOR265W, strain rbl2, hits give low values 0.507 | S. cerevisiae deletion strains, locus YOR270C, strain vph1, hits give low values 0.169 | S. cerevisiae deletion strains, locus YOR290C, strain snf2, hits give low values 0.0825 | S. cerevisiae deletion strains, locus YOR316C, strain cot1, hits give low values 0.738 | S. cerevisiae deletion strains, locus YPL051W, strain arl3, hits give low values 0.328 | S. cerevisiae deletion strains, locus YPL055C, strain LGE1, hits give low values 0.443 | S. cerevisiae deletion strains, locus YPL078C, strain atp4, hits give low values 0.144 | S. cerevisiae deletion strains, locus YPL106C, strain sse1, hits give low values 0.582 | S. cerevisiae deletion strains, locus YPL240C, strain hsp82, hits give low values 0.671 | S. cerevisiae deletion strains, locus YPL241C, strain CIN2, hits give low values 0.57 | S. cerevisiae deletion strains, locus YPL256C, strain CLN2, hits give low values 0.693 | S. cerevisiae deletion strains, locus YPR119W, strain clb2, hits give low values 0.802 | S. cerevisiae deletion strains, locus YPR141C, strain kar3, hits give low values 0.849 | S. cerevisiae deletion strains, locus YPR163C, strain tif3, hits give low values 0.659 | S. cerevisiae deletion strains, locus YPR167C, strain met16, hits give low values 0.564 | S. cerevisiae deletion strains, strain wtn01, hits give low values 0.349 | S. cerevisiae strains, strain wild type, hits give low values 0.268
